Source: the supplement of paper PMC6522484
± gives the standard deviation of the averaged measurements.

How the values were obtained:
[1] = system: DLD1; assay: cell viability (CellTiter-Glo) relative to plate median (fraction of plate median); higher = more viable cells; details: 5 µM; treatment time 24 h; reporter: 7TFP
Summary of the method: (§1)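 Colorectal cancer cell lines stably transduced with lentiviral TCF/Wnt firefly luciferase reporters (7TFP or TCF4/Wnt) were seeded in 384-well plates. 24 h later they received library compounds at a final 5 µM for 24 h. Parallel plates were read for firefly luciferase or CellTiterGlo luminescence on a Tecan F500 reader. Each well's signal was normalised to the plate median (webcellHTS2, additive, no log transformation), and the mean of two independent replicates is reported.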

[2] = system: HCT116; assay: as above; details: 5 µM; treatment time 24 h; reporter: TCF4/Wnt
Summary of the method: as §1

[3] = system: SW480; assay: as above; details: 5 µM; treatment time 24 h; reporter: 7TFP
Summary of the method: as §1

[4] = system: DLD1; assay: TCF/Wnt firefly luciferase reporter signal relative to plate median (fraction of plate median); higher = higher Wnt reporter signal; details: 5 µM; treatment time 24 h; reporter: 7TFP
Summary of the method: as §1

[5] = system: SW480; assay: as above; details: 5 µM; treatment time 24 h; reporter: 7TFP
Summary of the method: as §1

[6] = system: DLD1; assay: cell viability (CellTiter-Glo) relative to plate median (fraction of plate median); higher = more viable cells; details: 10 µM, treatment time 24 h
Summary of the method: (§2)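 Kinase inhibitor library compounds were added at a final 10 µM for 24 h to colorectal cancer cells in 384-well plates, 24 h after seeding. The cells stably expressed lentiviral TCF/Wnt firefly luciferase reporters. Firefly luciferase and CellTiterGlo luminescence came from parallel plates, and each well was normalised to its plate median (webcellHTS2, additive, untransformed), averaged over two independent replicates.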

[7] = system: HCT116; assay: as above; details: 10 µM; treatment time 24 h; reporter: TCF4/Wnt
Summary of the method: as §2

[8] = system: SW480; assay: as above; details: 10 µM; treatment time 24 h; reporter: 7TFP
Summary of the method: as §2

[9] = system: DLD1; assay: TCF/Wnt firefly luciferase reporter signal relative to plate median (fraction of plate median); higher = higher Wnt reporter signal; details: 10 µM, treatment time 24 h
Summary of the method: as §2

[10] = system: HCT116; assay: as above; details: 10 µM; treatment time 24 h; reporter: TCF4/Wnt
Summary of the method: as §2

[11] = system: SW480; assay: as above; details: 10 µM; treatment time 24 h; reporter: 7TFP
Summary of the method: as §2

## C[C@]12CCC(=O)C[C@@H]1CC[C@@H]1[C@@H]2CC[C@]2(C)C(=O)CC[C@@H]12 [5alpha-ANDROSTAN-3,17-DIONE]
[1]
  cell viability: 0.895 ± 0.095
[2]
  cell viability: 1.07
[3]
  cell viability: 0.959 ± 0.052
[4]
  TCF/Wnt firefly luciferase reporter signal: 0.959 ± 0.086
[5]
  TCF/Wnt firefly luciferase reporter signal: 0.9525 ± 0.005

## COc1cc2c(cc1OC)[C@@H]1C(=O)c3ccc4oc(C(C)C)cc4c3O[C@@H]1CO2
[1]
  cell viability: 0.923 ± 0.052
[2]
  cell viability: 0.875 ± 0.14
[3]
  cell viability: 0.75 ± 0.021
[4]
  TCF/Wnt firefly luciferase reporter signal: 0.974 ± 0.028
[5]
  TCF/Wnt firefly luciferase reporter signal: 0.749 ± 0.052

## Oc1cc(Cl)ccc1Oc1ccc(Cl)cc1Cl
[1]
  cell viability: 0.936 ± 0.078
[2]
  cell viability: 0.913 ± 0.011
[3]
  cell viability: 0.954 ± 0.021
[4]
  TCF/Wnt firefly luciferase reporter signal: 0.983 ± 0.15
[5]
  TCF/Wnt firefly luciferase reporter signal: 0.893 ± 0.021

## CC(C)(C)c1cc(C=C(C#N)C#N)cc(Br)c1O
[6]; reporter: 7TFP
  cell viability: 0.79 ± 0.03
[6]; reporter: TCF4/Wnt
  cell viability: 0.804 ± 0.18
[7]
  cell viability: 0.966 ± 0.16
[8]
  cell viability: 0.91 ± 0.035
[9]; reporter: 7TFP
  TCF/Wnt firefly luciferase reporter signal: 1.2 ± 0.092
[9]; reporter: TCF4/Wnt
  TCF/Wnt firefly luciferase reporter signal: 1.07 ± 0.18
[10]
  TCF/Wnt firefly luciferase reporter signal: 1.38 ± 0.25
[11]
  TCF/Wnt firefly luciferase reporter signal: 1.3 ± 0.11

## CCCC(=O)O[C@@H]1[C@@H](C)[C@@]2(O)[C@@H](C=C(CO)C[C@]3(O)C(=O)C(C)=C[C@@H]23)[C@@H]2C(C)(C)[C@]12OC(=O)CCC
[1]
  cell viability: 0.9955 ± 0.0021
[2]
  cell viability: 0.991 ± 0.069
[3]
  cell viability: 1.02 ± 0.033
[4]
  TCF/Wnt firefly luciferase reporter signal: 1.03 ± 0.1
[5]
  TCF/Wnt firefly luciferase reporter signal: 0.984 ± 0.0085

## CC(C)C[C@H](CN)CC(=O)O
[1]
  cell viability: 1.03 ± 0.073
[2]
  cell viability: 1.05 ± 0.1
[3]
  cell viability: 1.04 ± 0.014
[4]
  TCF/Wnt firefly luciferase reporter signal: 1.09 ± 0.064
[5]
  TCF/Wnt firefly luciferase reporter signal: 0.936 ± 0.011

## COC[C@]12CN(C=O)[C@@H]3[C@@H]4[C@H](OC)[C@H]1[C@@]3([C@@H](OC)C[C@H]2O)[C@@H]1C[C@@]2(O)[C@H](OC(=O)c3ccccc3)[C@@H]1[C@]4(OC(C)=O)[C@@H](O)[C@@H]2OC
[1]
  cell viability: 1.01 ± 0.057
[2]
  cell viability: 1.17 ± 0.057
[3]
  cell viability: 1.05 ± 0.071
[4]
  TCF/Wnt firefly luciferase reporter signal: 0.934 ± 0.15
[5]
  TCF/Wnt firefly luciferase reporter signal: 1.02 ± 0.052

## CN1C[C@H](C(=O)N[C@]2(C)O[C@@]3(O)[C@@H]4CCCN4C(=O)[C@H](Cc4ccccc4)N3C2=O)C=C2c3cccc4[nH]cc(c34)C[C@H]21
[1]
  cell viability: 0.967 ± 0.09
[2]
  cell viability: 1.11 ± 0.078
[3]
  cell viability: 1.03 ± 0.042
[4]
  TCF/Wnt firefly luciferase reporter signal: 1.23 ± 0.25
[5]
  TCF/Wnt firefly luciferase reporter signal: 1.16 ± 0.078

## CN[C@@H]1C[C@H]2O[C@@](C)([C@@H]1OC)n1c3ccccc3c3c4c(c5c6ccccc6n2c5c31)C(=O)NC4 [Staurosporine]
[6]; reporter: 7TFP
  cell viability: 0.617 ± 0.047
[6]; reporter: TCF4/Wnt
  cell viability: 0.701 ± 0.067
[7]
  cell viability: 0.23 ± 0.13
[8]
  cell viability: 0.68 ± 0.25
[1]
  cell viability: 0.837 ± 0.027
[2]
  cell viability: 0.712 ± 0.0099
[3]
  cell viability: 1.14 ± 0.035
[4]
  TCF/Wnt firefly luciferase reporter signal: 0.583 ± 0.023
[5]
  TCF/Wnt firefly luciferase reporter signal: 0.965 ± 0.045
[9]; reporter: 7TFP
  TCF/Wnt firefly luciferase reporter signal: 0.204 ± 0.069
[9]; reporter: TCF4/Wnt
  TCF/Wnt firefly luciferase reporter signal: 0.2 ± 0.04
[10]
  TCF/Wnt firefly luciferase reporter signal: 0.103 ± 0.0065
[11]
  TCF/Wnt firefly luciferase reporter signal: 0.346 ± 0.19

## N#Cc1c(Cl)c(Cl)c(Cl)c(C#N)c1Cl
[1]
  cell viability: 0.687 ± 0.075
[2]
  cell viability: 0.465 ± 0.13
[3]
  cell viability: 1.01 ± 0.052
[4]
  TCF/Wnt firefly luciferase reporter signal: 0.293 ± 0.14
[5]
  TCF/Wnt firefly luciferase reporter signal: 0.286 ± 0.15

## O=P1(N(CCCl)CCCl)NCCCO1 (stereo unspecified)
[1]
  cell viability: 1.03 ± 0.035
[2]
  cell viability: 0.955 ± 0.015
[3]
  cell viability: 0.959 ± 0.051
[4]
  TCF/Wnt firefly luciferase reporter signal: 1.1 ± 0.18
[5]
  TCF/Wnt firefly luciferase reporter signal: 0.92 ± 0.014

## COC(=O)[C@]1(C)CC[C@]2(C)CC[C@]3(C)C4=CCc5c(cc(O)c(O)c5C)[C@]4(C)CC[C@@]3(C)[C@@H]2C1
[1]
  cell viability: 0.9465 ± 0.0078
[2]
  cell viability: 1.045 ± 0.0071
[3]
  cell viability: 1.005 ± 0.0071
[4]
  TCF/Wnt firefly luciferase reporter signal: 1.03 ± 0.054
[5]
  TCF/Wnt firefly luciferase reporter signal: 1.11 ± 0.014
